# This is part of a sample that, as a whole, favours compounds with a hit. Of some 79,000 tested, about 15% had one in any assay. Unmarked numbers belong to inactive results. The source made the active and inactive calls. No stated cut-off is given here; in the data, active means growth inhibition above about 70%; inactive means the rest.
# Key:
# [1] = NCI Yeast Anticancer Drug Screen. Data for the rad50 strain (AID 155);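 further: 0% = growth of vehicle-only cultures of the same strain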; details: S. cerevisiae rad50 strain growth inhibition, stronger effect = higher value
# In short: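 A DNA repair-deficient yeast mutant serves as the test organism; compound-induced growth inhibition is calculated against vehicle-treated cells.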
# [2] = NCI Yeast Anticancer Drug Screen. Data for the mec2-1 strain (AID 157); details: S. cerevisiae mec2-1 strain, stronger effect = higher value
# In short: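 Cells of the genetically defined mec2-1 yeast strain are incubated with test compound. Inhibition of growth is calculated against vehicle-treated controls.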
# [3] = NCI Yeast Anticancer Drug Screen. Data for the sgs1 mgt1 strain (AID 161);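 further: 0% = growth of cultures given vehicle only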; details: S. cerevisiae sgs1 mgt1 strain, stronger effect = higher value
# In short: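 Genetically altered yeast, compound exposure, growth inhibition relative to vehicle.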
# [4] = NCI Yeast Anticancer Drug Screen. Data for the cln2 rad14 strain (AID 165);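 further: 0% = growth equal to vehicle treated cultures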; details: S. cerevisiae cln2 rad14 strain, stronger effect = higher value
# In short: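 The screen exposed genetically defined yeast (cln2 rad14) to test compounds and scored growth inhibition relative to vehicle-treated controls.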
# [5] = NCI Yeast Anticancer Drug Screen. Data for the bub3 strain (AID 167); details: S. cerevisiae bub3 mutant strain, stronger effect = higher value
# In short: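 Inhibition values come from growth of compound-treated mutant yeast normalised to vehicle-treated controls.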
# [6] = NCI Yeast Anticancer Drug Screen. Data for the mlh1 rad18 strain (AID 175); details: S. cerevisiae mlh1 rad18 strain growth inhibition, stronger effect = higher value
# In short: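 Compound-treated yeast growth, normalised to vehicle controls. Strain bears defined DNA repair mutations.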
# [7] = at 5.0 µM (retest, dose inferred, filed as 0.5)
# [8] = at 50.0 µM (retest, dose inferred, filed as 5.0)
SMILES,"growth inhibition [1, 7]","growth inhibition [1, 8]",growth inhibition ([1]; at 50.0 µM),"growth inhibition [2, 7] [%]","growth inhibition [2, 8]",growth inhibition ([2]; at 50.0 µM),"growth inhibition [3, 7]","growth inhibition [3, 8]",growth inhibition ([3]; at 50.0 µM),"growth inhibition [4, 7] [%]","growth inhibition [4, 8]",growth inhibition ([4]; at 50.0 µM),"growth inhibition [5, 7]","growth inhibition [5, 8]",growth inhibition ([5]; at 50.0 µM),"growth inhibition [6, 7]","growth inhibition [6, 8]",growth inhibition ([6]; at 50.0 µM)
Cn1c(=O)cc2c3c(ccc(C(=O)O)c31)C(=O)c1ccccc1-2,40%,34%,80.2% (active),10,50%,36.2%,2%,27%,45.1%,-8,22%,16.5%,1%,62%,61.8%,12%,50%,51.7%
Cc1c(Cl)c(S(N)(=O)=O)cc2c1NC=NS2(=O)=O,10%,-10%,7.45%,-1,2%,-22.8%,-2%,-14%,-26.1%,7,9%,22.4%,-13%,-3%,-20.4%,-3%,10%,-16.6%
CC(C)(C)C(=O)CC(=O)C(F)(F)C(F)(F)C(F)(F)F.CC(C)(C)C(=O)CC(=O)C(F)(F)C(F)(F)C(F)(F)F.CC(C)(C)C(=O)CC(=O)C(F)(F)C(F)(F)C(F)(F)F.[Er],92% (active),28%,92.5% (active),65,9%,91% (active),43%,38%,91.2% (active),40,38%,88.8% (active),40%,34%,91.2% (active),90% (active),26%,65.8%
O=C(C[n+]1ccc2ccccc2c1)c1ccc2ccc3ccccc3c2c1,5%,92% (active),97.7% (active),0,73% (active),85.8% (active),-3%,89% (active),96% (active),1,72% (active),98.2% (active),-11%,92% (active),93% (active),-4%,99% (active),98.7% (active)
CN(CN(C)N=Nc1ccc(Cl)cc1)CN(C)N=Nc1ccc(Cl)cc1,-14%,9%,-3.1%,3,-8%,-1.75%,-24%,4%,4.7%,-6,-2%,19.9%,0%,4%,-0.7%,-12%,3%,9.7%
Cc1cccc(/C=N/NC(=S)Nc2ccccc2)n1,-19%,99% (active),89.2% (active),-49,99% (active),92.8% (active),-42%,99% (active),91.2% (active),-37,99% (active),91.8% (active),-42%,100% (active),92% (active),-30%,100% (active),89.3% (active)
CC(C)C(=O)c1ccc2ccccc2c1O,-1%,1%,21.4%,2,-1%,-9.8%,-13%,-8%,4.35%,3,0%,12.2%,5%,6%,0.5%,-1%,1%,1.05%
CCCCCCCCCCCC[n+]1ccc(C#N)cc1,27%,81% (active),99.2% (active),30,98% (active),95.9% (active),28%,97% (active),-5.4%,26,78% (active),84.4% (active),34%,92% (active),47.8%,16%,92% (active),99.5% (active)
O=C(Oc1cccc2cccnc12)c1cccnc1,93% (active),98% (active),93.5% (active),58,99% (active),99.2% (active),89% (active),99% (active),98% (active),43,94% (active),92.2% (active),97% (active),98% (active),97.8% (active),82% (active),98% (active),97.5% (active)
CC(C)(C)OC(=O)c1ccc(NCC2=C(Br)C(=O)C=CC2=O)cc1,18%,98% (active),89.8% (active),12,99% (active),94% (active),15%,97% (active),83.4% (active),5,94% (active),89.1% (active),0%,96% (active),80.8% (active),14%,99% (active),89.5% (active)
